# Several values for one entry are separate records, joined by “and”; a condition that tells them apart may be missing. Equal entries are not always repeated. Compounds without any hit were thinned out: in the full panel of roughly 83,000, 20% have a hit.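 Plates (96-well) were seeded with cells, treated with compound at one concentration, and incubated for 48 hours before percent growth was determined.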 Activity calls are given as the source filed them.
# System: U251 CNS
# Test: NCI-60 one-dose screen, 48 h (100 = growth as untreated, 0 = no growth, -100 = all killed)
# Settings: 10 µM unless noted
# Experimental: Growth inhibition of the U251 human tumor cell line is measured as a screen for anti-cancer activity. Cells are grown in 96 well plates and exposed to the test compound for 48 hours. Compounds are tested at a single concentration, which is 10^-5 M for most compounds. The reported endpoint is percent growth (GI% or GIPRCNT), where numbers from 0 - 100% represent growth inhibition, and numbers from -100% - 0 represent cell death. For example, a value of 40 represents 60% growth inhibition. A value of 0 means no net growth occurred over the course of the experiment. A value of -40 indicates 40% of cells at the beginning of the experiment died by the end of the experiment. A value of -100 means all cells are dead at the end of the experiment.
# NCI-60 Human Tumor Cell Lines Screen was performed using the standard one-dose NCI protocol, which is described in more detail at https://dtp.cancer.gov/discovery_development/nci-60/default.htm.
# Compounds with GIPRCNT values below 10 were considered active. Activity score was based on GIPRCNT using the following formula: […]
# Score is 0 for GIPRCNT values of 100 or above, 50 for GIPRCNT values of 0, and 100 for GIPRCNT values of -100.
row,SMILES,growth
1,CC(=O)Cc1ccc2c(c1)OCO2,103% (inactive)
2,O=C(NC(Cl)=C(Cl)Cl)P(=O)(c1ccccc1)c1ccccc1,95.5% (inactive)
3,CC12CCC3C(CCC4CC(O)CCC43C)C1CCC2=O (stereo not given),95.9% (inactive)
4,CC(=O)c1cccc(S(=O)(=O)F)c1,100% (inactive)
5,O=C(O)CNCP(=O)(O)O,98.3% (inactive)
6,ClC1OC(Cl)(Cl)C(Cl)(Cl)OC1(Cl)Cl (stereo not given),103% (inactive)
7,CC/C(=C(\c1ccc(OCCN2CCOCC2)cc1)c1ccc(OC(=O)Cc2ccccc2)cc1)c1ccc(Cl)cc1,103% (inactive)
8,O=C(O)C1C(C(=O)O)C2(Cl)C(Cl)=C(Cl)C1(Cl)C2(Cl)Cl (stereo not given),97.7% (inactive) and 103% (inactive)
9,N#CC(C#N)=C(C#N)C#N,99.8% (inactive)
10,Cc1nc2ccccc2c(=O)n1-c1ccccc1F,88.1% (inactive)
11,CC[C@H](C)[C@H](NC(=O)C12CC(NC)(C1)C2)C(=O)N(C)[C@H](C[C@@H](OC(C)=O)c1nc(C(=O)N[C@@H](Cc2ccccc2)C[C@H](C)C(=O)OC)cs1)C(C)C,12.7% (inactive)
12,NC(N)=NC(N)=Nc1ccc(Cl)cc1,113% (inactive)
13,CN(C)[C@@H]1C(=O)C(C(N)=O)=C(O)[C@@]2(O)C(=O)C3=C(O)c4c(O)ccc(Cl)c4[C@@](C)(O)[C@H]3C[C@@H]12,89.9% (inactive) and 103% (inactive)
14,CC1=CC(=O)CCC12CCOC2=O (stereo not given),99.1% (inactive)
15,Clc1ccc(COC(Cn2ccnc2)c2ccc(Cl)cc2Cl)c(Cl)c1 (stereo not given),45.5% (inactive) and 69.4% (inactive)
16,O=P1(N(CCCl)CCCl)NCCCO1 (stereo not given),96.8% (inactive)
17,C=C1C(=O)OC2CC3(C)OC3C3OC3C3=CC(OC3=O)C12 (stereo not given),103% (inactive) and 104% (inactive)
18,COc1c(O)cc2c(c1OC)-c1ccc(SC)c(=O)cc1C(NC(C)=O)CC2 (stereo not given),5.68% (active)
19,C[C@@H]1C/C=C\C(=O)O[C@H](/C=C/C#C/C=C/C(C)(C)[C@@H](O)c2cccc(O)c2Br)[C@@H](C)/C=C/[C@H](C)C[C@H](OC(N)=O)C1,24.5% (inactive)
20,CC/C(Cc1ccccc1)=C(\c1ccc(OCCN2CCCC2)cc1)c1ccc(OC(=O)NCc2ccccc2)cc1,12.5% (inactive)

row,SMILES,growth
1,CCN(CC)CCn1c(=O)n(C)c2ccccc21,96.3% (inactive)
2,COc1cc2c(cc1OC)[C@@H]1C(=O)c3ccc4c(c3O[C@@H]1CO2)C[C@H](C(C)C)O4,57.8% (inactive)
3,COC(=O)[C@@H](C)C[C@H](Cc1ccccc1)NC(=O)c1cccc([C@@H](C[C@H](C(C)C)N(C)C(=O)[C@@H](NC(=O)[C@H]2CCCCN2C)C2CC2)OC(C)=O)n1,4.48% (active)
4,C[N+]12CCC34C5=CC(=O)C(=O)C=C5[N+]5(C)C(=O)CC6OCC=C(C1)C(CC32)C6C45 (stereo not given),104% (inactive)
5,Nc1ccc2c(c1)Cc1cc(N)ccc1-2,94.9% (inactive)
6,c1ccc2c(c1)sc1ccccc12,99.3% (inactive)
7,O=S(=O)(c1ccc(O)cc1)c1ccccc1O,107% (inactive)
8,CC12CCC3C4CCC(=O)C=C4CCC3C1CC1CC(=O)OC12 (stereo not given),97.1% (inactive)
9,N#CC(C#N)=Cc1cccc(F)c1,103% (inactive)
10,O=[N+]([O-])c1c(Cl)cc(Cl)c([N+](=O)[O-])c1Cl,96.1% (inactive)
11,COC[C@H]1OC(=O)c2coc3c2[C@@]1(C)C1=C(C3=O)[C@@H]2CCC(=O)[C@@]2(C)C[C@H]1OC(C)=O,70.5% (inactive)
12,N#CCCc1ccccc1,105% (inactive)
13,CCN1C(=O)NC(=O)C(C)(N2C(=O)c3c(F)c(F)c(F)c(F)c3C2=O)C1=O (stereo not given),-25.4% (active)
14,O=C(O)c1ccccc1N(CCO)CCCl,94.5% (inactive)
15,CC[C@H](C)[C@H](NC(=O)[C@H]1CCCCN1C)C(=O)N(C)[C@H](C(=O)NC12CC(C(=O)N[C@@H](Cc3ccccc3)C[C@H](C)C(=O)OC)(C1)C2)C(C)C,96.7% (inactive)
16,O=C(Cc1ccccc1)NC(O)C(Cl)(Cl)Cl (stereo not given),99.9% (inactive)
17,Cc1cc(N(CCCl)CCCl)ccc1/C=N\NC(=O)c1cccnc1,82.9% (inactive) and 93.2% (inactive)
18,CCCCCCCCCCCCCCCCCC1OCC(COC(=O)O[C@@H](C(=O)O[C@H]2C[C@@]3(O)[C@@H](OC(=O)c4ccccc4)[C@@H]4[C@]5(OC(C)=O)CO[C@@H]5C[C@H](O)[C@@]4(C)C(=O)[C@H](OC(C)=O)C(=C2C)C3(C)C)[C@@H](NC(=O)c2ccccc2)c2ccccc2)O1 (stereo not given in full),40.8% (inactive)
19,COc1ccc2c(c1)c(-c1nc(-c3c[nH]c4ncccc34)cs1)cn2CCCCN1CCOCC1,4.84% (active)
20,O=[N+]([O-])c1ccc2scc3c4ccccc4nc-3c2c1,-92.4% (active)
